According to PubChem BioAssay (Tox21):
Results filed as inconclusive are left out. Activity calls are given as the source filed them. Unless noted, calls follow the shape of the dose curve; as a rule, active = well fitted curve in the direction sought with a large enough effect in the repeat runs; inconclusive = weak or mixed curves; inactive = no such curve, though single readings can be large; an effect the other way counts as inactive or inconclusive.

Experiments:
[1] = qHTS assay to identify small molecule agonists of the peroxisome proliferator-activated receptor delta (PPARd) signaling pathway - cell viability counter screen (AID 743211); also: nearly all actives have a fitted effect of over 55% in size
In short: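 Following 5 h plating at 37 C and 5% CO2, PPARd UAS-bla HEK293H cells took up test compounds for 17 h. Viability was quantified by luminescence 30 min after CellTiter-Glo addition at room temperature.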

[2] = target: Peroxisome proliferator-activated receptor delta (Homo sapiens) (UniProt Q03181); experiment: qHTS assay to identify small molecule agonists of the peroxisome proliferator-activated receptor delta (PPARd) signaling pathway (AID 743212; calls by dose curve)
In short: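 Beta-lactamase reporter readout: a ratiometric FRET signal from the LiveBLAzer substrate after 2 h at room temperature. Compound exposure at 37 °C in PPARδ-bla HEK293H cells driven by an upstream activator sequence.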

[3] = qHTS assay to identify small molecule antagonists of the peroxisome proliferator-activated receptor delta (PPARd) signaling pathway - cell viability counter screen (AID 743213); also: nearly all actives have a fitted effect of over 50% in size
In short: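 Viability counter-screen, qHTS format: PPARd-bla HEK293H, L165041 300 nM final, 17 h compound exposure at 37 C, CellTiter-Glo luminescence after 30 min RT.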

[4] = target: Peroxisome proliferator-activated receptor delta (Homo sapiens) (UniProt Q03181); experiment: qHTS assay to identify small molecule antagonists of the peroxisome proliferator-activated receptor delta (PPARd) signaling pathway (AID 743215; active = well fitted inhibition curve with a large enough effect in the signal ratio in the repeat runs, not every such curve was filed as active; the % refers to the signal ratio;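 also: cells stimulated with agonist L165041 at 300 nM final during compound exposure; series mostly up to about 62 µM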)
In short: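 HEK293H GeneBLAzer PPARd UAS-bla reporter cells; cpd + L165041 300 nM final, 17 h 37 C; LiveBLAzer B/G FRET substrate 2 h RT; fluorescence intensity read-out. Antagonist mode.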

[5] = qHTS assay to identify small molecule agonists of the farnesoid-X-receptor (FXR) signaling pathway - cell viability counter screen (AID 743218); also: nearly all actives have a fitted effect of over 45% in size
In short: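 Luminescence from CellTiter-Glo, read after 30 min at RT, reports viability of GeneBLAzer FXR-UAS-bla HEK 293T cells treated 16 h with compounds in the wells used for the beta-lactamase reporter.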

[6] = qHTS assay to identify small molecule antagonists of the farnesoid-X-receptor (FXR) signaling pathway - cell viability counter screen (AID 743221; active = well fitted cell-killing curve with a large enough effect in the repeat runs, not every such curve was filed as active; also: nearly all actives have a fitted effect of over 50% in size)
In short: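 Compound effects on cell number were measured as CellTiter-Glo luminescence in HEK 293T cells expressing FXR-UAS-bla, after 16 h at 37 C with 50 uM CDCA (final).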

[7] = qHTS assay to identify small molecule agonists of the vitamin D receptor (VDR) signaling pathway - cell viability counter screen (AID 743224); also: series mostly up to about 63 µM; nearly all actives have a fitted effect of over 50% in size
In short: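 Cytotoxicity counter screen: VDR-bla cells, 16 h compound exposure at 37C, 5% CO2; CellTiter-Glo luminescence, 30 min RT, same wells as bla read.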

[8] = qHTS assay to identify small molecule antagonists of the vitamin D receptor (VDR) signaling pathway - cell viability counter screen (AID 743225); also: nearly all actives have a fitted effect of over 50% in size
In short: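 In this counter screen, VDR-bla HEK 293T cells receive test compound plus 3 nM final calcitriol for 16 h at 37C. Room-temperature steps of 2 h with the beta-lactamase substrate, then 30 min with CellTiter-Glo, precede the luminescence read.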

[9] = qHTS assay to identify small molecule agonists of the NFkB signaling pathway (AID 1159509; active = well fitted curve in the direction sought with a large enough effect in the signal ratio in the repeat runs, not every such curve was filed as active; the % refers to the signal ratio; also: series mostly up to about 61 µM)
In short: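 Agonist activity was read as beta-lactamase-driven FRET change (460 and 530 nm emission, 405 nm excitation) following 1.5 hr substrate loading at room temperature. Beforehand, ME-180 NFkB-bla reporter cells were treated with compounds for 5 hr at 37 C.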

[10] = qHTS assay to identify small molecule agonists of the endoplasmic reticulum stress response signaling pathway (AID 1159516; active = well fitted activation curve with a large enough effect in the signal ratio in the repeat runs, not every such curve was filed as active; the % refers to the signal ratio)
In short: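 HeLa ESRE-bla reporter line; cpd 5 h, 37 C/5% CO2; LiveBLAzer B/G FRET substrate 2 h RT; ex 405, em 460/530 nm.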

[11] = qHTS assay to identify small molecule agonists of the endoplasmic reticulum stress response signaling pathway - cell viability counter screen (AID 1159517; calls by dose curve)
In short: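 ESRE-bla HeLa cells (1,500/well) were plated overnight at 37 C and exposed to compounds for 5 hr. After the 2 hr beta-lactamase substrate read, CellTiter-Glo went into the same wells, and luminescence was read after 30 min at room temperature.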

[12] = qHTS assay to identify small molecule antagonists of the retinoid-related orphan receptor gamma (ROR-gamma) signaling pathway - cell viability counter screen (AID 1159520); also: nearly all actives have a fitted effect of over 50% in size
In short: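 Cytotoxicity was read from cellular ATP (CellTiter-Glo luminescence) after 16 hr at 37 C with 1 uM doxycycline induction. The inducer was added 2 hr after compound transfer to Tet-on ROR gamma CHO cells.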

[13] = target: Nuclear receptor ROR-gamma (Homo sapiens) (UniProt P51449); experiment: qHTS assay to identify small molecule antagonists of the retinoid-related orphan receptor gamma (ROR-gamma) signaling pathway (AID 1159521)
In short: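 Screening format: cell-based luciferase reporter in CHO cells with doxycycline-inducible RORγ. Compound pre-exposure lasts 2 h, doxycycline is 1 uM final, induction runs 16 h at 37 C, and ONE-Glo luminescence is read.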

[14] = qHTS assay to identify small molecule agonists of the AP-1 signaling pathway - cell viability counter screen (AID 1159525; calls by dose curve; also: nearly all actives have a fitted effect of over 55% in size)
In short: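 Intracellular ATP by Cell Titer Glo luminescence (30 min, RT) in the same ME-180 AP-1-bla wells after the 5 h compound exposure at 37 °C. Normalised to tetra n-octyl ammonium bromide and DMSO controls.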

[15] = qHTS assay to identify small molecule agonists of the AP-1 signaling pathway (AID 1159526; calls by dose curve)
[16] = target: Bile acid receptor (Homo sapiens) (UniProt Q96RI1); experiment: qHTS assay to identify small molecule antagonists of the farnesoid-X-receptor (FXR) signaling pathway (AID 743217; active = well fitted inhibition curve with a large enough effect in the signal ratio in the repeat runs, not every such curve was filed as active; the % refers to the signal ratio)
In short: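 Read-out: beta-lactamase FRET fluorescence (LiveBLAzer B/G substrate, 2 h, room temperature) in GeneBLAzer FXR-UAS-bla HEK 293T cells. Compounds were co-dosed with 50 uM chenodeoxycholic acid (final) and incubated 16 h at 37 °C.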

[17] = target: Bile acid receptor (Homo sapiens) (UniProt Q96RI1); experiment: qHTS assay to identify small molecule agonists of the farnesoid-X-receptor (FXR) signaling pathway (AID 743220; active = well fitted activation curve with a large enough effect in the signal ratio in the repeat runs, not every such curve was filed as active; the % refers to the signal ratio)
In short: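 FXR-UAS-bla HEK 293T cells carrying a UAS-driven beta-lactamase reporter were plated for 5 h at 37C/5% CO2, then exposed to DMSO-dissolved Tox21 10K compounds for 16 h at 37C. A LiveBLAzer B/G FRET substrate was loaded for 2 h at room temperature before fluorescence reading.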

[18] = target: Vitamin D3 receptor (Homo sapiens) (UniProt P11473); experiment: qHTS assay to identify small molecule agonists of the vitamin D receptor (VDR) signaling pathway (AID 743222; calls by dose curve)
In short: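 Beta-lactamase reporter readout (LiveBLAzer B/G FRET, 2 h RT) in VDR-bla cells after 16 h compound treatment at 37C, 5% CO2; cells pre-incubated 4 h before pin transfer of DMSO solutions.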

[19] = target: Vitamin D3 receptor (Homo sapiens) (UniProt P11473); experiment: qHTS assay to identify small molecule antagonists of the vitamin D receptor (VDR) signaling pathway (AID 743223; active = well fitted inhibition curve with a large enough effect in the signal ratio in the repeat runs, not every such curve was filed as active; the % refers to the signal ratio)
In short: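 Beta-lactamase activity in VDR-bla cells is measured by FRET substrate fluorescence (2 h, room temperature) after cells spend 16 h at 37C with test compound and 3 nM final 1alpha,25-dihydroxyvitamin D3.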

Measured: Potency

Sequence of Peroxisome proliferator-activated receptor delta (Homo sapiens) (Q03181 whole entry, looked up): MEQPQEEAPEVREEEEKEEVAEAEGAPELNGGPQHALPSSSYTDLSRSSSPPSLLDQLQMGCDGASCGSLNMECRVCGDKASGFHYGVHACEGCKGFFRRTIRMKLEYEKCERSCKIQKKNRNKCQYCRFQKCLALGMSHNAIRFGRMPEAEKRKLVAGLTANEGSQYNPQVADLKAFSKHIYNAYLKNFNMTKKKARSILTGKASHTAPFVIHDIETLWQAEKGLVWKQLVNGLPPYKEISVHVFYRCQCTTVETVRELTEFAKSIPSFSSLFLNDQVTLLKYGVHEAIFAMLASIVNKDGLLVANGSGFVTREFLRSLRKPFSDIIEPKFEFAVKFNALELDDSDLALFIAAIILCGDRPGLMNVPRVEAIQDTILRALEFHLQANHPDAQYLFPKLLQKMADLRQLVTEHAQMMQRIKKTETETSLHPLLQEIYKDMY
Sequence of Bile acid receptor (Homo sapiens) (Q96RI1 whole entry, looked up): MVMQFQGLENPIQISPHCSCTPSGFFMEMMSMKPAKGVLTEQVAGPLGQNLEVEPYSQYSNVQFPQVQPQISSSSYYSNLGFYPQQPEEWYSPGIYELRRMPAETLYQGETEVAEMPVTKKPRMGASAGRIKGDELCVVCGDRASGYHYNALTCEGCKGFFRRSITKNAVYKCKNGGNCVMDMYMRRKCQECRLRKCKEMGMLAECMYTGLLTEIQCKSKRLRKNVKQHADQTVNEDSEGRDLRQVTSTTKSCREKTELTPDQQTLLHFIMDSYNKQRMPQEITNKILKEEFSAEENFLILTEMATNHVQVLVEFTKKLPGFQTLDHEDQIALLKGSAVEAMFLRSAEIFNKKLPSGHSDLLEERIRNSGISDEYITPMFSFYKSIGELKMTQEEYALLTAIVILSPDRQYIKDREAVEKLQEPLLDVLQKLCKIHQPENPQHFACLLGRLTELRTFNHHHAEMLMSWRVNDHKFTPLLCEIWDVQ
Sequence of Vitamin D3 receptor (Homo sapiens) (P11473 whole entry, looked up): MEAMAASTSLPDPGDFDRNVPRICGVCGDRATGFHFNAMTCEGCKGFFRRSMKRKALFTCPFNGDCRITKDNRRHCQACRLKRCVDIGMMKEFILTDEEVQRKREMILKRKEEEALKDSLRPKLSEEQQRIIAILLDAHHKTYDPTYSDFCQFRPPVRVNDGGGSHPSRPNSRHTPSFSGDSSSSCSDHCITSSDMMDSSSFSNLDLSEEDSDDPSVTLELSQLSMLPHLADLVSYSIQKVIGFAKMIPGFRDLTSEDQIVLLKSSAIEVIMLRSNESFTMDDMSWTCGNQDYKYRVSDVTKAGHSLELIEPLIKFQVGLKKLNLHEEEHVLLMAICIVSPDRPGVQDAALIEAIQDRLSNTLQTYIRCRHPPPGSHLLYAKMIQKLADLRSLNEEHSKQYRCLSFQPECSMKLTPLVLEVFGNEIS

CCCC(O)C(CC)CO (stereo not drawn)
not listed: [16] | [17] | [18] | [19]
inactive: all other assays above

NC(N)=O
not listed: [16] | [17] | [18] | [19]
inactive: all other assays above

Nc1ccc(S(=O)(=O)c2ccc(N)cc2)cc1
not listed: [18] | [19]
inactive: all other assays above

CCCCC(CC)COC(=O)/C=C/c1ccc(OC)cc1 (stereo not drawn)
not listed: [7] | [16] | [17]
inactive: all other assays above
